Test: endogenous PME-1 and serine hydrolase inhibition – cell lysate, mouse brain cytosol, FP-rhodamine, gel ABPP, selectivity assay for PME-1 inhibitor project, dose response (AID 2366)
Settings: gel-based ABPP;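 active = compounds picked for the later follow-up tests because of their potency and selectivity; inactive = compounds skipped in follow-up as weaker or less selective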

IC50, inactive:
N#C/C(=C\c1cccn1S(=O)(=O)c1cccc(C#N)c1)S(=O)(=O)c1ccc(F)cc1 > 50 µM
CS(=O)(=O)/C(C#N)=C/c1cccn1S(=O)(=O)c1ccc([N+](=O)[O-])cc1 > 50 µM
CS(=O)(=O)/C(C#N)=C/c1cccn1S(=O)(=O)c1ccccc1 > 50 µM
CC(C)(C)S(=O)(=O)/C(C#N)=C/c1cccn1S(=O)(=O)c1ccccc1 > 50 µM
N#C/C(=C\c1cccn1S(=O)(=O)c1cccc([N+](=O)[O-])c1)S(=O)(=O)c1ccc(F)cc1 > 50 µM

— PubChem BioAssay AID2366 (The Scripps Research Institute Molecular Screening Center, 2010)
